Laboratory results taken from the supplement of paper PMC10849652.
About 7,900 targets were measured; listed, in parts, are those with a hit and a random draw of the rest. About 0.6% of all pairs of compound and target were hits.

Tests used:
Test in all cases: log2 fold change, soluble protein after heating vs DMSO (PISA); higher = thermal stabilisation; K562 cells, 10 uM, 30 min; active = over 0.2 and 3.5 SD of the protein, either way, in both replicates (recomputed)
[1] = compound: C1=CC=C(C=C1)[C@H](COC2=CC3=C(C=C2)NC(=O)N3)NC(=O)C4=CC=CN(C4=O)CC5=CC(=C(C=C5)F)F
In short: (§1)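 Soluble protein was defined as the supernatant after 21,000xg for 90 min. It came from K562 cells at 2×10^6 cells/mL given 10 μM compound for 30 min, heated in aliquots for 3 min across 48°C-58°C, pooled, and extracted in PBS with 0.5% NP-40 at 4°C, and was quantified by TMTpro 16plex LC-MS/MS with equalised channel sums. Thermal stability against control samples, from duplicates, is reported as log2 fold change.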

[2] = compound: CC1=C(SC2=C1C(=N[C@H](C3=NN=C(N32)C)CC(=O)N)C4=CC=C(C=C4)Cl)C
In short: as §1

[3] = compound: CC1=C2C(=CC=C1)N=C(N(C2=O)C3=CC=CC=C3C)CN4C=NC5=C(N=CN=C54)N
In short: as §1

[4] = compound: Cc1sc2c(c1C)C(c1ccc(Cl)cc1)=N[C@@H](CC(=O)OC(C)(C)C)c1nnc(C)n1-2
In short: as §1

[5] = compound: c1ccc([C@@H]2C[C@H]2NC2CCNCC2)cc1
In short: as §1

Measured: log2 fold change

IFNGR1 (UniProt P15260)
inactive: [1] 0.106 | [2] 0.105 | [3] 0.028 | [4] 0.046 | [5] 0.03

FUT8 (UniProt Q9BYC5)
inactive: [1] 0 | [2] 0.068 | [3] -0.06 | [4] -0.168 | [5] 0.049

HBA1 (UniProt P69905)
inactive: [1] -0.003 | [2] 0.163 | [3] 0.005 | [4] -0.167 | [5] -0.023

HNRNPC isoform 2 (UniProt P07910)
inactive: [1] 0.102 | [2] -0.441 | [3] -0.171 | [4] 0.07 | [5] 0.139

FIBP (UniProt O43427)
inactive: [1] 0.091 | [2] 0.152 | [3] 0.042 | [4] -0.105 | [5] -0.011

HDAC1 (UniProt Q13547)
UniProt Q13547, sequence (Q13547 whole entry, looked up): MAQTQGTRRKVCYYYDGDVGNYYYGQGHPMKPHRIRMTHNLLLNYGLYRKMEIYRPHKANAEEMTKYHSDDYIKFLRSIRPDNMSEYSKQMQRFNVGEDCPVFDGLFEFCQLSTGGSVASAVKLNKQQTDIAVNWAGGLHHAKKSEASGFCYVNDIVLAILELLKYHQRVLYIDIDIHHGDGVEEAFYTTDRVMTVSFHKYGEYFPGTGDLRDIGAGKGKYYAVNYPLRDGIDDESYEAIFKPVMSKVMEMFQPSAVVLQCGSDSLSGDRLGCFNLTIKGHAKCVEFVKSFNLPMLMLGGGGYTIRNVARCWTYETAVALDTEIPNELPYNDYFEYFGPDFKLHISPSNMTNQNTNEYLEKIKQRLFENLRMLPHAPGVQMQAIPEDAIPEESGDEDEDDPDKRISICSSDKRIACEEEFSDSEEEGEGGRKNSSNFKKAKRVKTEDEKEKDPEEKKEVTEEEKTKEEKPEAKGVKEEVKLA
inactive: [1] 0.004 | [2] 0 | [3] -0.004 | [4] 0.03 | [5] 0.154

GABPA (UniProt Q06546)
inactive: [1] -0.001 | [2] 0.005 | [3] 0.149 | [4] -0.01 | [5] -0.041

GNAS (UniProt Q5JWF2)
inactive: [1] 0.016 | [2] -0.008 | [3] 0.045 | [4] -0.038 | [5] 0.013

FNTB (UniProt P49356)
inactive: [1] -0.034 | [2] 0.401 | [3] -0.017 | [4] 0.269 | [5] -0.044

HK2 (UniProt P52789)
inactive: [1] -0.006 | [2] 0.045 | [3] 0.007 | [4] -0.025 | [5] -0.016

HOOK3 (UniProt Q86VS8)
UniProt Q86VS8, sequence (Q86VS8 whole entry, looked up): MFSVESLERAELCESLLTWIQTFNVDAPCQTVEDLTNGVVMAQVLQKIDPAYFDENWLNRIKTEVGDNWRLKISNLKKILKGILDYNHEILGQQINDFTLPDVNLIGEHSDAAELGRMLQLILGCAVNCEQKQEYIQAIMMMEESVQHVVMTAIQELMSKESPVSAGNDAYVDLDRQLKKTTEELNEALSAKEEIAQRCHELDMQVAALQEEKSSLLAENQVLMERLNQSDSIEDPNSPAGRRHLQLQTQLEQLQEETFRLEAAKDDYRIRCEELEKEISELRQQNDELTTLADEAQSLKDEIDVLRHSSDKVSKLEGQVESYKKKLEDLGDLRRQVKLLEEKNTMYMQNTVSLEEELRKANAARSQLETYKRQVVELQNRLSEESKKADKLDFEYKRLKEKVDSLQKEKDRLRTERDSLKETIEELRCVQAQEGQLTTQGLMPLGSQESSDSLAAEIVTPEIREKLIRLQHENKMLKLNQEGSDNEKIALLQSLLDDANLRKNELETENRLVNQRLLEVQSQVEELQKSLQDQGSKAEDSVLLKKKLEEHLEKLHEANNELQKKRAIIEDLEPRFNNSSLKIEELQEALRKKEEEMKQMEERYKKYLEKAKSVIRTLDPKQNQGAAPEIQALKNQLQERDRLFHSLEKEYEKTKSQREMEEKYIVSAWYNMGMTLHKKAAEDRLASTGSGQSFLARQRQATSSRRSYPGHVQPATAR
inactive: [1] -0.065 | [2] -0.003 | [3] 0.018 | [4] 0 | [5] 0.024

HECTD1 (UniProt Q9ULT8)
inactive: [1] 0.009 | [2] 0 | [3] 0.098 | [4] 0.051 | [5] -0.004

HDAC2 (UniProt Q92769)
inactive: [1] 0.022 | [2] 0.042 | [3] 0.08 | [4] -0.002 | [5] 0.111

HPCAL1 (UniProt P37235)
inactive: [1] 0.007 | [2] -0.011 | [3] 0.047 | [4] -0.011 | [5] 0.032

HMOX2 (UniProt P30519)
inactive: [1] 0.024 | [2] 0.035 | [3] 0.169 | [4] 0.047 | [5] -0.036

FUCA2 (UniProt Q9BTY2)
UniProt Q9BTY2, sequence (Q9BTY2 whole entry, looked up): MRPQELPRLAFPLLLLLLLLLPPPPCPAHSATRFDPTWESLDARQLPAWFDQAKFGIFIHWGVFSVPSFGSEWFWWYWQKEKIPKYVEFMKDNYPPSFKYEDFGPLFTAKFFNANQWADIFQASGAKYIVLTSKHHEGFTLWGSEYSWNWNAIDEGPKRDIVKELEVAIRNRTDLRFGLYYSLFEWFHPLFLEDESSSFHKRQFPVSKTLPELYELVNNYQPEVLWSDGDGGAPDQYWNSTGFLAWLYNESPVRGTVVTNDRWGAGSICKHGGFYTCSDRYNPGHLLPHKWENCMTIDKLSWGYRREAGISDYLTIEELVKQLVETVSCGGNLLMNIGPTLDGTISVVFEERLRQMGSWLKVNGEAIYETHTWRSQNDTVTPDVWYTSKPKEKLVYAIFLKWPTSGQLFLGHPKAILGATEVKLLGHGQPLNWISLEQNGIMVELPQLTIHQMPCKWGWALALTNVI
inactive: [1] 0.055 | [2] -0.004 | [3] 0.005 | [4] 0.034 | [5] 0.006

HAT1 (UniProt O14929)
inactive: [1] 0.009 | [2] -0.005 | [3] 0.007 | [4] -0.101 | [5] -0.05

HMGB3 (UniProt O15347)
inactive: [1] -0.005 | [2] 0.022 | [3] -0.03 | [4] -0.055 | [5] -0.033

FMC1 (UniProt Q96HJ9)
inactive: [1] 0.009 | [2] 0.06 | [3] 0.044 | [4] 0 | [5] -0.002

GSTT1 (UniProt P30711)
UniProt P30711, sequence (P30711 whole entry, looked up): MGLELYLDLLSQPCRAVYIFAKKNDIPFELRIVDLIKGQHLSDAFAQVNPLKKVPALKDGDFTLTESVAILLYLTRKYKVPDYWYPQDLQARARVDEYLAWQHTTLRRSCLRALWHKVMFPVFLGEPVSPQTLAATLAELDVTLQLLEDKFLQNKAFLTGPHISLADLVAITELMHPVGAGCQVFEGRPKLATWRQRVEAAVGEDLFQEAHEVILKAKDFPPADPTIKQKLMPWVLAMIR
inactive: [1] 0.032 | [2] 0.121 | [3] 0.165 | [4] -0.146 | [5] 0.026

GYG1 (UniProt P46976)
UniProt P46976, sequence (P46976 whole entry, looked up): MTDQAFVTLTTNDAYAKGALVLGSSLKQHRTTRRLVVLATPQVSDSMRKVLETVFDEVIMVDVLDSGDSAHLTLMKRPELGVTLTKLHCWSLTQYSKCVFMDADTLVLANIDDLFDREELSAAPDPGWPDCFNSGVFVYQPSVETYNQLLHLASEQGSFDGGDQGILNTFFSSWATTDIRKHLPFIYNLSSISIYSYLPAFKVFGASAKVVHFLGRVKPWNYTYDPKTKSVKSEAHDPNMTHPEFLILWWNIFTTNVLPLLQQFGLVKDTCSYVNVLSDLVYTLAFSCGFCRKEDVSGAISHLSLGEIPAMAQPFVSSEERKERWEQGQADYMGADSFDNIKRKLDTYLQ
inactive: [1] 0.02 | [2] -0.077 | [3] -0.046 | [4] -0.008 | [5] -0.019

GNL3 (UniProt Q9BVP2)
inactive: [1] 0.101 | [2] 0.112 | [3] 0.164 | [4] -0.131 | [5] -0.053

GOPC (UniProt Q9HD26)
inactive: [1] -0.315 | [2] -0.016 | [3] 0.018 | [4] 0.169 | [5] -0.054

FANCI (UniProt Q9NVI1)
inactive: [1] -0.071 | [2] 0.028 | [3] 0.109 | [4] -0.008 | [5] -0.037

GCLM (UniProt P48507)
inactive: [1] -0.014 | [2] 0.062 | [3] 0.108 | [4] 0 | [5] -0.053

GABARAPL2 (UniProt P60520)
UniProt P60520, sequence (P60520 whole entry, looked up): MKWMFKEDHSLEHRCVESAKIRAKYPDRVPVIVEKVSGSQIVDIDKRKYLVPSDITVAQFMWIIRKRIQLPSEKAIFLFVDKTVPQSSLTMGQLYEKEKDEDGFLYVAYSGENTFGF
inactive: [1] 0.037 | [2] 0.035 | [3] 0.039 | [4] -0.038 | [5] -0.055

GLYR1 (UniProt Q49A26)
UniProt Q49A26, sequence (Q49A26 whole entry, looked up): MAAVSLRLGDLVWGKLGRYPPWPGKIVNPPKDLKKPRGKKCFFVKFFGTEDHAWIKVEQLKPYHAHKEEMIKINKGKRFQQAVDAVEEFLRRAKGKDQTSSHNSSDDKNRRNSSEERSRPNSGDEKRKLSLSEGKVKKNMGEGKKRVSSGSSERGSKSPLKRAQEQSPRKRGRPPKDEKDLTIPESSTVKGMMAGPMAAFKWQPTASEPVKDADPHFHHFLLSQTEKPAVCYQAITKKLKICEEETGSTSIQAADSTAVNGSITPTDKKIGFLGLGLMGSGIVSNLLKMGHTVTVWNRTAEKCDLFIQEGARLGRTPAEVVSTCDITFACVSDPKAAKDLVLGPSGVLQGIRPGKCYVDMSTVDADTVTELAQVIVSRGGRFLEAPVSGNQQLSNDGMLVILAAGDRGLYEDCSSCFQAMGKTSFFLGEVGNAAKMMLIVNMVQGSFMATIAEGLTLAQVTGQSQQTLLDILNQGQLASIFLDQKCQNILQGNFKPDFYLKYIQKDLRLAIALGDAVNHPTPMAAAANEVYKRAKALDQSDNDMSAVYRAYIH
inactive: [1] 0.147 | [2] 0.054 | [3] -0.016 | [4] 0.058 | [5] 0.067

GATD1 (UniProt Q8NB37)
inactive: [1] -0.038 | [2] 0.043 | [3] 0.019 | [4] 0.019 | [5] 0.007

GLUD2 (UniProt P49448)
UniProt P49448, sequence (P49448 whole entry, looked up): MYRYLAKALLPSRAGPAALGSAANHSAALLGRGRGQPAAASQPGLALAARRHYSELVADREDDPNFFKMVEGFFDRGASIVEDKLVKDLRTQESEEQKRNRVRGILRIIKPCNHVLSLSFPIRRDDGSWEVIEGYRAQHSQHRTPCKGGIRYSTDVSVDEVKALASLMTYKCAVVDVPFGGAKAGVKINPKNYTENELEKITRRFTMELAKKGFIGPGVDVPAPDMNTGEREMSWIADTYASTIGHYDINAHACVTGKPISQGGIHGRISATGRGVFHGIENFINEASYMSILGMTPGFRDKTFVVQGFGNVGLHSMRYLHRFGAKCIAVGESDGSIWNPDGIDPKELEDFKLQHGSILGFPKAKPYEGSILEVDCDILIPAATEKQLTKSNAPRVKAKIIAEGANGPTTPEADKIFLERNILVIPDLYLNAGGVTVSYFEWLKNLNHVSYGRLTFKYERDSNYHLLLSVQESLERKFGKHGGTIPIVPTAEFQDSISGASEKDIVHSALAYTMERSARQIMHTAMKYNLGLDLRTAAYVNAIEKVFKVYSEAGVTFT
inactive: [1] 0.026 | [2] 0.061 | [3] -0.029 | [4] 0.047 | [5] -0.005

HSPA8 (UniProt E9PK54)
inactive: [1] 0.004 | [2] -0.108 | [3] 0.037 | [4] 0.099 | [5] -0.001

GPKOW (UniProt Q92917)
inactive: [1] -0.133 | [2] 0.078 | [3] 0.076 | [4] 0 | [5] -0.015

HRC (UniProt P23327)
inactive: [1] 0.026 | [2] -0.042 | [3] 0.055 | [4] 0.014 | [5] 0.033

GTF2E1 (UniProt P29083)
inactive: [1] -0.086 | [2] 0.089 | [3] 0.136 | [4] -0.052 | [5] 0.034

GSR (UniProt P00390)
UniProt P00390, sequence (P00390 whole entry, looked up): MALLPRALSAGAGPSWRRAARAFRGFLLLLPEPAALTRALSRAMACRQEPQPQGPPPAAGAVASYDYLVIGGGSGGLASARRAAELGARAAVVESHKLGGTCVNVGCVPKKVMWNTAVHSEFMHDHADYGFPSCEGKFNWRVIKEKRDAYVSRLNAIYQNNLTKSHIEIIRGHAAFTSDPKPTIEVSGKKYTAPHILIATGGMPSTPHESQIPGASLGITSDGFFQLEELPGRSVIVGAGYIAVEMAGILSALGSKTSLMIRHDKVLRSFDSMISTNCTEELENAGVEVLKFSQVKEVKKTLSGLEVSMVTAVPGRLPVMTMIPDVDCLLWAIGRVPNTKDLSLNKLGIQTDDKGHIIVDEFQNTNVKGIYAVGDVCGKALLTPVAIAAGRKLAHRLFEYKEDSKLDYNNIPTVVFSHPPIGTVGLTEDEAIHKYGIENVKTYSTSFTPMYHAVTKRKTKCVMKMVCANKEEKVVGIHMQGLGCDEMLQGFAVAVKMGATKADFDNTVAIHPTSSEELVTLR
inactive: [1] 0.006 | [2] 0.044 | [3] 0.034 | [4] -0.023 | [5] -0.003

HMGCR isoform 3 (UniProt P04035)
inactive: [1] -0.011 | [2] 0.034 | [3] 0.045 | [4] 0.111 | [5] 0.043

FKBP7 (UniProt Q9Y680)
inactive: [1] -0.027 | [2] 0.005 | [3] 0.091 | [4] 0.009 | [5] 0.102

HDAC10 (UniProt Q969S8)
inactive: [1] -0.061 | [2] -0.028 | [3] 0.07 | [4] 0.12 | [5] -0.051

HNRNPK isoform 2 (UniProt P61978)
inactive: [1] -0.027 | [2] 0.012 | [3] 0.047 | [4] -0.023 | [5] 0.013

HBQ1 (UniProt P09105)
inactive: [1] 0.023 | [2] 0.135 | [3] 0.092 | [4] -0.147 | [5] -0.037

HEATR5B (UniProt Q9P2D3)
inactive: [1] -0.029 | [2] -0.015 | [3] 0.052 | [4] -0.071 | [5] 0.016

HADHB (UniProt P55084)
inactive: [1] -0.238 | [2] 0.235 | [3] 0.2 | [4] 0.363 | [5] -0.085

GLCCI1 (UniProt Q86VQ1)
inactive: [1] -0.088 | [2] -0.041 | [3] 0.137 | [4] 0.013 | [5] -0.075

GALNT2 (UniProt Q10471)
inactive: [1] 0.008 | [2] 0.057 | [3] 0.001 | [4] 0.007 | [5] -0.004

GAPVD1 isoform 6 (UniProt Q14C86)
inactive: [1] -0.09 | [2] 0.008 | [3] 0.097 | [4] 0.012 | [5] -0.018

GGT7 (UniProt Q9UJ14)
inactive: [1] 0.028 | [2] -0.055 | [3] -0.069 | [4] 0.026 | [5] 0.032

GALNT11 (UniProt Q8NCW6)
UniProt Q8NCW6, sequence (Q8NCW6 whole entry, looked up): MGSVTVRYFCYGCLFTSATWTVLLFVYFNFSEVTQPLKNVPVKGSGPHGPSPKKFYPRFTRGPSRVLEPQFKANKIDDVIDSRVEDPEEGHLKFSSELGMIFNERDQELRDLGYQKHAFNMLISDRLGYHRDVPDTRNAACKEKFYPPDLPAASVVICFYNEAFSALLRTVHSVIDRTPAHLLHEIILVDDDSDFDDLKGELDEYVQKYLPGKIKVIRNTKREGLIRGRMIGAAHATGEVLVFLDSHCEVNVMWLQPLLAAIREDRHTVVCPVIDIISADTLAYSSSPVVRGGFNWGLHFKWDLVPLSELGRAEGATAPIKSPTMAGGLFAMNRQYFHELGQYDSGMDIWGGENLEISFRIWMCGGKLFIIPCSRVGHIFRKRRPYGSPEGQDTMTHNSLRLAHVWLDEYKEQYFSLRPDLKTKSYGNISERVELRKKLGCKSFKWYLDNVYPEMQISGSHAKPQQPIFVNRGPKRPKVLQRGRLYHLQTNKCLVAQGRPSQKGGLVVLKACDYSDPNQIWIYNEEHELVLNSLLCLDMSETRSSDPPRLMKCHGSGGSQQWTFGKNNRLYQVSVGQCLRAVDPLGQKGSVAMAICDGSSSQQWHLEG
inactive: [1] -0.027 | [2] 0.096 | [3] 0.093 | [4] -0.097 | [5] -0.027

GYS1 (UniProt P13807)
inactive: [1] 0.007 | [2] -0.13 | [3] -0.02 | [4] 0.023 | [5] 0.054

GSTO1 (UniProt P78417)
inactive: [1] -0.024 | [2] 0.028 | [3] -0.002 | [4] -0.013 | [5] 0.007

HIKESHI (UniProt Q53FT3)
inactive: [1] 0.014 | [2] 0.12 | [3] 0.149 | [4] -0.091 | [5] -0.027

IFT74 (UniProt Q96LB3)
inactive: [1] 0.134 | [2] 0.11 | [3] 0.163 | [4] 0.003 | [5] -0.069

GHDC (UniProt Q8N2G8)
inactive: [1] 0.061 | [2] 0.016 | [3] 0.022 | [4] 0.031 | [5] -0.019

GNB2 (UniProt P62879)
UniProt P62879, sequence (P62879 whole entry, looked up): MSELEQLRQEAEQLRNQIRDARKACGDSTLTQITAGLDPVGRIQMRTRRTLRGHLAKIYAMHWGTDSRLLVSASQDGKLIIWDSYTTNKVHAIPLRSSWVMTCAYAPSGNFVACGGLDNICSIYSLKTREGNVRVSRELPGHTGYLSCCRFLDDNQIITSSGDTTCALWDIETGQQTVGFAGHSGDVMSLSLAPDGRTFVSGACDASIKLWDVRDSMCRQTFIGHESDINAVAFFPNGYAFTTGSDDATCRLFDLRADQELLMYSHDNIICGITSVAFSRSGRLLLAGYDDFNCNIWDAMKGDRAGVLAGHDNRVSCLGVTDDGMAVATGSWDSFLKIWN
inactive: [1] 0.025 | [2] 0.045 | [3] 0.029 | [4] -0.09 | [5] -0.015

HADHA (UniProt P40939)
inactive: [1] -0.218 | [2] 0.254 | [3] 0.214 | [4] 0.256 | [5] -0.051
